Inhibition data for 31 compounds are collected here from PubChem BioAssay.

In assay [1] the target is Nuclear receptor coactivator 3 (Homo sapiens) (UniProt Q9Y6Q9). Nature of the assay: NCOA3 GAL4-fusion reporter inhibition – cell-based, luminescence, quadruplicate, confirmation (AID 588792).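 Also: 0% = DMSO treated cells and 100% = gossypol at 36 µM.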 The following applies: HEK293 GAL4-SRC3 luciferase reporter, at 3.6 µM, stronger effect = higher value.
The test system of assay [2] is transactivating tegument protein VP16 (Human herpesvirus 1), Gal4-VP16 luciferase reporter. Briefly: repression of VP16-driven luciferase reporter – cell-based, luminescence, high throughput, counter-screen for SRC3 inhibitor project (AID 588794; in the data active = inhibition above about 30%). The following applies: mammalian cells, at 3.6 µM, stronger effect = higher value.
For assay [3], the target named is Nuclear receptor coactivator 1 (Homo sapiens) (UniProt Q15788). Briefly: NCOA1 GAL4-fusion reporter inhibition – cell-based, luminescence, quadruplicate, confirmation (AID 588820;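 active = mean inhibition above 46.68%, the untreated control wells mean plus 3 SD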;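 also: 0% = DMSO wells and 100% = gossypol 36 µM treated wells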). The following applies: HEK293 GAL4-SRC1 luciferase reporter, at 3.6 µM, stronger effect = higher value.
Assay [4] can be described thus: repression of VP16-driven luciferase reporter – cell-based, luminescence, high throughput, counter-screen for SRC1 inhibitor project (AID 588824; in the data active = inhibition above about 25%). The following applies: cell-based VP16 transactivation luciferase luminescence; at 3.6 µM; stronger effect = higher value.

Unmarked numbers belong to inactive results. Calls of active or inactive are those of the source.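 The calls were made as follows, unless noted: active = mean inhibition over 43.08%, the solvent-only control mean plus 3 SD; inactive = the rest.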

Nuclear receptor coactivator 3 (Homo sapiens), sequence (Q9Y6Q9 whole entry, looked up, the tested form may be a part): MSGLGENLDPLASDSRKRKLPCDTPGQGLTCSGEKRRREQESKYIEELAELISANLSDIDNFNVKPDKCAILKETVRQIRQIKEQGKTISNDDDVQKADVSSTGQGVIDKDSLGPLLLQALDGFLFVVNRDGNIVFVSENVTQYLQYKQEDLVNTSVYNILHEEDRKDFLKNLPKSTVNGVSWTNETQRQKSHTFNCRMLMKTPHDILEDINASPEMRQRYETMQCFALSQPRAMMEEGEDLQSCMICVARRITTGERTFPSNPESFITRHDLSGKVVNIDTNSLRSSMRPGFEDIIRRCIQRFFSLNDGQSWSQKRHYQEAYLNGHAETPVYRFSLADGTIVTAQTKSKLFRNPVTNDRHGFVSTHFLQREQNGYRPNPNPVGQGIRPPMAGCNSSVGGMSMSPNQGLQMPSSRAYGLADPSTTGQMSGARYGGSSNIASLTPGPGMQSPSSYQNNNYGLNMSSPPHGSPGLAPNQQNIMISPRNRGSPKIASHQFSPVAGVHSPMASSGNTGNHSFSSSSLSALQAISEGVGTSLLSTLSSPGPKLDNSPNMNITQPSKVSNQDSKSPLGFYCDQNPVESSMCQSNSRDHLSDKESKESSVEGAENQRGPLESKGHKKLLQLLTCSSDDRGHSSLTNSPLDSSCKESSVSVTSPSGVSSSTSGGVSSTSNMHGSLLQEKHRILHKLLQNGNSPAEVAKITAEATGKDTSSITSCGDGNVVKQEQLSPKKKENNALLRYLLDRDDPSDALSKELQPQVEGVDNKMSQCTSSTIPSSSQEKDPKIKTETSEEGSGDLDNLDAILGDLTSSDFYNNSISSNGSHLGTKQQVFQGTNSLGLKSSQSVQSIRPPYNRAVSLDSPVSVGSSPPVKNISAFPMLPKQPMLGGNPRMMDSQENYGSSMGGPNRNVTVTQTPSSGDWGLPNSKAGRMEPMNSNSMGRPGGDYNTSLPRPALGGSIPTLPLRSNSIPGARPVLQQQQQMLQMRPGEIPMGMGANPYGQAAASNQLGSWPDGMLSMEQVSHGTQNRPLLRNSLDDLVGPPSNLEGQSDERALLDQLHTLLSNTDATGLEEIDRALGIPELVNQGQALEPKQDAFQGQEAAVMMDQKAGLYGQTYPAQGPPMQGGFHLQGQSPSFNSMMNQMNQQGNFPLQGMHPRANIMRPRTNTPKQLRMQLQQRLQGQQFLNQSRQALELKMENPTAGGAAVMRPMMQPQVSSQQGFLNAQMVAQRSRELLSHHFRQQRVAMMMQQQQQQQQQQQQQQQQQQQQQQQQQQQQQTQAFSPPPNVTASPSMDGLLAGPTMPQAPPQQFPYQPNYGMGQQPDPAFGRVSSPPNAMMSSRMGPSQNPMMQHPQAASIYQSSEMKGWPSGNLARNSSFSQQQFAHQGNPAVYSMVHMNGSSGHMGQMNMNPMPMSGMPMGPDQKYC
Nuclear receptor coactivator 1 (Homo sapiens), sequence (Q15788 whole entry, looked up, the tested form may be a part): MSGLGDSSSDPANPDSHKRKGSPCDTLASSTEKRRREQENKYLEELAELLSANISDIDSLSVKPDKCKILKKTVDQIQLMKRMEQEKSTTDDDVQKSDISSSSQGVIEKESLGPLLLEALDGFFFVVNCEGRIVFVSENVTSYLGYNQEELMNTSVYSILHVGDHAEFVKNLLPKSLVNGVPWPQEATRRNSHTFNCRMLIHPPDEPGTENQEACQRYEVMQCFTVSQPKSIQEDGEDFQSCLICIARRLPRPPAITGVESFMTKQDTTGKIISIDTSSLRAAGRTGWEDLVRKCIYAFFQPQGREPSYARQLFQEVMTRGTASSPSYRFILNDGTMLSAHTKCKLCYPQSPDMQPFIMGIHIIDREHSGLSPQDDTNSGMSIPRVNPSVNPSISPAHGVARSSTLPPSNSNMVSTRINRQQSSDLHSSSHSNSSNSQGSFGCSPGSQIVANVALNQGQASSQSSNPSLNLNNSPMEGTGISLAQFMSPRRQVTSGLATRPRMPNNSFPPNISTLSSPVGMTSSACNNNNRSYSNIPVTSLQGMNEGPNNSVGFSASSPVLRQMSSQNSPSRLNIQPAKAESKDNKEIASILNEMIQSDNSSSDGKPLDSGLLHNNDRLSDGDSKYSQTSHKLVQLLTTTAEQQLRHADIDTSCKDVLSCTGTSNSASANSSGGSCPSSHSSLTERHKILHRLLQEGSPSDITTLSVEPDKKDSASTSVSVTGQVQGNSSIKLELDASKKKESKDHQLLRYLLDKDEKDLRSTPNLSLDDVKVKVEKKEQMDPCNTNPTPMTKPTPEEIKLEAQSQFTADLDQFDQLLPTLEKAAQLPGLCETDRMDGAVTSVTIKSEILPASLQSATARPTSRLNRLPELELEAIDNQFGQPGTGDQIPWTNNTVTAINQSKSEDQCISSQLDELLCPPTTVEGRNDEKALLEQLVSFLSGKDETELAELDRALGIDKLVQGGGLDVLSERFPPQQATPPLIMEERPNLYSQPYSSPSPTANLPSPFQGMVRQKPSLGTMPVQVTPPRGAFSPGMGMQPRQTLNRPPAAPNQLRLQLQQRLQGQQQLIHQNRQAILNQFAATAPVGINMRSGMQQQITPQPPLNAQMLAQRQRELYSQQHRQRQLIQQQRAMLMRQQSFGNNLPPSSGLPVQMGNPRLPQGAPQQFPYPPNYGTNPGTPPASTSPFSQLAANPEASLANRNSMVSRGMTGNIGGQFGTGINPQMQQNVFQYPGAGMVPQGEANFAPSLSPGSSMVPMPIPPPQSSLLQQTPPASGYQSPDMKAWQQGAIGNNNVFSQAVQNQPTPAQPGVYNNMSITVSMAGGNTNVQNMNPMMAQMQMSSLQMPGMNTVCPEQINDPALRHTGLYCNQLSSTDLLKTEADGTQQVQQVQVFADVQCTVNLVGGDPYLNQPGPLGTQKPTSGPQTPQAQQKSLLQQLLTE

With `CCCCN(CCCC)c1ncnc2nc[nH]c12`, the inhibition in assay [1] is 43.2% (active); in assay [2], 30.1% (active); in assay [3], 36.2%; in assay [4] it was 25.2%.

`CN(Cc1ccccc1)c1ncnc(N)c1[N+](=O)[O-]`: the inhibition in assay [1] was 41.4%; in assay [2], 34.3% (active); in assay [3], 38.4%; in assay [4] it was 30% (active).

Turning to `NNC(=O)c1cnn(Cc2ccccc2)c1N`, the inhibition in assay [1] is -5.29%; in assay [2], 2.66%; in assay [3], -14.9%; in assay [4] it was -5.69%.

On to `Cc1ccc(-c2nnn(CC(=O)N(Cc3cccs3)C(C(=O)NC3CCCC3)c3ccncc3)n2)cc1` (centres undefined), for which the inhibition was 58.2% (active) in assay [1], 35.2% (active) in assay [2], 48.4% (active) in assay [3] and 34.1% (active) in assay [4].

For the compound `O=C(N/N=C/c1sc(N2CCOCC2)nc1-c1ccccc1)c1cccc(S(=O)(=O)N2CCCC2)c1`, the inhibition in assay [1] is 53.4% (active); in assay [2], 67% (active); in assay [3] it was 50.8% (active); in assay [4], 72% (active).

With `CSc1ncnc2c1ncn2CC(=O)C1CCC2C3CCC4=CC(=O)CCC4(C)C3CCC12C` (centres undefined), the inhibition in assay [1] is 19.5%; in assay [2] it was 12.2%; in assay [3], -0.31%; in assay [4] it was 12.1%.

On to `CCOC(=O)c1cc2sccc2n1CC(=O)N1CCc2ccccc21`, for which the inhibition in assay [1] was 43.4% (active); in assay [2], 29.2%; in assay [3], 31.8%; in assay [4], 31.3% (active).

On to `Oc1ccc(Nc2nc(N3CCCC3)c3ccccc3n2)cc1`, for which the inhibition was 25.6% in assay [1], 42.7% (active) in assay [2], 34% in assay [3] and 40.2% (active) in assay [4].

As to `Cc1ccc(C(=O)NCCn2cc(SCC(=O)Nc3nnc(C)s3)c3ccccc32)cc1`, the inhibition in assay [1] was 18.6%; in assay [2] it was 4.22%; in assay [3], -32.5%; in assay [4], -0.04%.

`Cc1ccc(S(=O)(=O)N2[C@@H](c3ccc(C(C)(C)C)cc3)C(C(=O)O)=CC[C@H]2c2ccc(Cl)cc2)cc1`: the inhibition is 16.6% in assay [1], 23.9% in assay [2], 28.7% in assay [3] and 19.6% in assay [4].

For `NC(=O)N=Nc1c2[nH]c3ccccc3nc-2c2ccccc12`, the inhibition in assay [1] is -8.03%; in assay [2], 45% (active); in assay [3] it was -11.8%; in assay [4] it was 48.8% (active).

Turning to `CC(=O)Nc1ccc(S(=O)(=O)c2ccnc3cc(Cl)ccc23)cc1`, the inhibition in assay [1] is 52.9% (active); in assay [2], 44.1% (active); in assay [3], 47% (active); in assay [4] it was 39.2% (active).

For `CC12CCC(C(=O)N/N=C/c3ccc(O)cc3O)(OC1=O)C2(C)C` (centres undefined), the inhibition is 6.17% in assay [1], 16.8% in assay [2], 11.4% in assay [3] and 6.4% in assay [4].

Turning to `O=C(CSC1=NCCS1)Nc1ccnc2ccccc12`, the inhibition was 28.1% in assay [1], 37.7% (active) in assay [2], 27.5% in assay [3] and 37.9% (active) in assay [4].

As to `COc1ccc(-c2cn[nH]c2-c2ccc(OC)cc2)cc1`, the inhibition is 59.5% (active) in assay [1], 34.7% (active) in assay [2], 38.7% in assay [3] and 33.8% (active) in assay [4].

`O=C(Nc1nc(-c2ccc3ccccc3c2)cs1)C1CCN(S(=O)(=O)c2cccs2)CC1`: the inhibition in assay [1] was 8.55%; in assay [2] it was 32.2% (active); in assay [3] it was -6.77%; in assay [4] it was 33.2% (active).

With `O=C(Nc1nc(-c2ccccc2)cs1)c1ccc2c(=O)n3c(nc2c1)CCCCC3`, the inhibition in assay [1] is 9.45%; in assay [2] it was 31.6% (active); in assay [3], -12%; in assay [4], 30.9% (active).

For `Nc1ccn([C@@H]2O[C@H](CO)[C@@H](O)C2O)c(=O)n1` (some centres undefined), the inhibition in assay [1] is 33.8%; in assay [2], 30.9% (active); in assay [3], 32.5%; in assay [4], 19.4%.

In the case of `NC(=O)C(C(=O)/C=C/c1ccc(Cl)cc1)=C1SCCS1`, the inhibition in assay [1] was 29.4%; in assay [2], 36.6% (active); in assay [3], 30.9%; in assay [4] it was 33.8% (active).

Regarding `Cn1c(/C(C#N)=C/c2ccc(-c3ccc(S(N)(=O)=O)cc3)o2)nc2ccccc21`, the inhibition in assay [1] was 27.9%; in assay [2], 27.3%; in assay [3], -4.53%; in assay [4] it was 28.9% (active).

As to `CC(=O)c1cccc(NC(=O)Nc2cccnc2)c1`, the inhibition was 64.6% (active) in assay [1], 36.1% (active) in assay [2], 58% (active) in assay [3] and 33.6% (active) in assay [4].

On to `CC(=O)c1c(C)oc2ccc(N(C(C)=O)S(=O)(=O)c3cccc4cccnc34)cc12`, for which the inhibition in assay [1] is 15.2%; in assay [2] it was 21.9%; in assay [3], 6.31%; in assay [4], 18.4%.

Regarding `Cc1nc2ccc(NC(=O)c3ccc(Cl)c(S(=O)(=O)N(C)c4ccccc4)c3)cc2s1`, the inhibition in assay [1] is 19.2%; in assay [2], 35.7% (active); in assay [3], 3.35%; in assay [4], 33.7% (active).

For `O=C(Nc1cccc(Cl)c1)Nc1nnc(-c2ccncc2)s1`, the inhibition in assay [1] is 40.1%; in assay [2] it was 31.9% (active); in assay [3], 28.5%; in assay [4] it was 23.7%.

For the compound `COc1ccc(-c2csc(NC(=O)C3CCN(c4ncnc5sc(C)c(C)c45)CC3)n2)cc1OC`, the inhibition in assay [1] is 24.1%; in assay [2] it was 58.1% (active); in assay [3], 23.8%; in assay [4], 52.6% (active).

As for `CC(C)c1nc(NCCO)c(C#N)c2c1CCCC2`, the inhibition in assay [1] is 40%; in assay [2], 30% (active); in assay [3] it was 22.1%; in assay [4], 35.1% (active).

As to `CCCN(CCC)c1nc(-c2ccccn2)nc2ccccc12`, the inhibition in assay [1] was 80% (active); in assay [2] it was 35.2% (active); in assay [3] it was 30.2%; in assay [4] it was 29.9% (active).

On to `Cn1c(/C=C/c2ccc(Cl)cc2Cl)c([N+](=O)[O-])c(=O)n(C)c1=O`, for which the inhibition in assay [1] was 62.2% (active); in assay [2], 51.5% (active); in assay [3], 47.2% (active); in assay [4], 56.3% (active).

For `Cc1ccc(C)c(NC(=O)c2ccccc2NS(=O)(=O)c2cc([N+](=O)[O-])ccc2C)c1`, the inhibition in assay [1] was 20.5%; in assay [2], 25.5%; in assay [3], 21%; in assay [4], 22%.

Take `NNC(=O)C(=O)Nc1ccc(O)cc1`: the inhibition is 2.12% in assay [1], 8.64% in assay [2], -20.1% in assay [3] and -2.23% in assay [4].

Take `Cc1ccc(S(=O)(=O)N2C[C@@H]3CCCC[C@@H]3[C@@H](C)[C@H]2c2cn(Cc3ccccc3)c3ncccc23)cc1`: the inhibition is 22.3% in assay [1], 47.6% (active) in assay [2], 25.8% in assay [3] and 42.2% (active) in assay [4].
